Reference: PubChem BioAssay AID651711 (Broad Institute, 2012)
Where “and” joins values, the source holds several entries; their conditions need not be identical. Equal entries are not always repeated. The campaign covered roughly 350,000 compounds. About 180 (0.051%) were called active.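 The calls were made as follows: active = mean replicate inhibition above about 25%, with every replicate also reaching it (limit read from the data, passing the limit was not always enough); inconclusive = only one of those two criteria met; inactive = neither criterion met.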 The full list was thinned out, with actives kept by preference.

Molecular target: Protein disulfide-isomerase A6 (Homo sapiens) (UniProt Q15084)
Sequence (Q15084 whole entry, looked up): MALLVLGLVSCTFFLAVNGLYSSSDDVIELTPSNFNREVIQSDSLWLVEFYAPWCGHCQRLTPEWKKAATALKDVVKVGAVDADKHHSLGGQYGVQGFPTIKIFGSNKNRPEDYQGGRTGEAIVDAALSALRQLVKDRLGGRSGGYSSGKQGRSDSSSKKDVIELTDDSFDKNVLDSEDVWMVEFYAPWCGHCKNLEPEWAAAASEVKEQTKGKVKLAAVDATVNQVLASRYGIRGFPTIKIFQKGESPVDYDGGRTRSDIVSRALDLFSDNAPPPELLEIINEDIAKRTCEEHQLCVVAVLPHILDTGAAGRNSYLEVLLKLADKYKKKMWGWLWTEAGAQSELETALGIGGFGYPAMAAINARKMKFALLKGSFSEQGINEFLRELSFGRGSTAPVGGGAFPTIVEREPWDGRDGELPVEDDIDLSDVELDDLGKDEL
Assay: inhibitors of ERp5-driven insulin aggregation, primary screen, biochemical, turbidity, absorbance 650 nm, single point (AID 651711)
Conditions: 90 min, at 9.99 µM, stronger effect = higher value

inhibition, inactive:
COc1ccc2c3c([nH]c2c1)[C@@H](CO)N(Cc1cc(F)ccc1F)CC31CN(C(=O)C2CCC2)C1 0.016%, O=C(NCC[C@@H]1CC[C@@H](NS(=O)(=O)c2cccc(F)c2)[C@H](CO)O1)C1CC1 -3.52%, C/C=C/c1ccc([C@H]2[C@@H](CO)N(C(=O)NCCC)[C@H]2CN(C)C(C)=O)cc1 5.18%, C[C@H]1CN([C@@H](C)CO)C(=O)Cc2cc(NC(=O)Nc3ccc(C(F)(F)F)cc3)ccc2O[C@@H]1CN(C)S(=O)(=O)c1ccc(Cl)cc1 0.316%, C[C@H](CO)N1C[C@H](C)[C@H](CN(C)S(=O)(=O)c2cccc(F)c2)OCc2cnnn2CCCC1=O -5.61%, C[C@H]1CN([C@@H](C)CO)C(=O)c2cc(Br)cnc2O[C@@H]1CN(C)C(=O)c1ccccc1 -13%, C[C@@H]1CN([C@@H](C)CO)C(=O)Cc2cc(NC(=O)Nc3cccc4ccccc34)ccc2O[C@H]1CN(C)S(=O)(=O)c1ccc(Cl)cc1 -3.03%, C[C@H](CO)N1C[C@H](C)[C@H](CN(C)Cc2ccc(C(=O)O)cc2)OCc2cn(nn2)CCCC1=O -4.21%, C[C@H](CO)N1C[C@H](C)[C@H](CN(C)C)Oc2cc(C#Cc3ccccc3F)ccc2S1(=O)=O 11.3%, O=C(c1cnccn1)N1CC2(C1)[C@H](c1ccccc1)[C@H](CO)N2C(=O)c1ccccc1 4.61%, CCCN1C[C@H](C)[C@@H](OC)CN(C)C(=O)c2cc(NS(=O)(=O)CC)ccc2OC[C@H]1C -4.64%, COc1ccc(S(=O)(=O)Nc2ccc3c(c2)C(=O)N([C@@H](C)CO)C[C@H](C)[C@H](CN(C)Cc2ccc(C(=O)O)cc2)OCCCC[C@@H](C)O3)cc1 -3.93%, CN(C)C(=O)C[C@@H]1C=C[C@H](NC(=O)Nc2cccc(F)c2)[C@H](CO)O1 0.18%, COc1ccc(CN(C)C[C@@H]2Oc3c(NC(=O)C4CC4)cccc3C(=O)N([C@@H](C)CO)C[C@H]2C)cc1 1.33%, C[C@@H]1CN([C@H](C)CO)C(=O)c2cc(-c3cncnc3)cnc2O[C@@H]1CN(C)Cc1ccc(Oc2ccccc2)cc1 -1.07% and -77.5%, COc1ccc(S(=O)(=O)N(C)C[C@H]2Oc3ccc(N(C)C)cc3C(=O)N([C@@H](C)CO)C[C@@H]2C)cc1 -9.71%, COCCNC(=O)C[C@@H]1CC[C@H]2[C@H](COc3ccc(NS(=O)(=O)c4ccc(Cl)cc4)cc3C(=O)N2C)O1 6.32%, C[C@H]1CN([C@@H](C)CO)S(=O)(=O)c2ccc(C#CCN(C)C)cc2O[C@@H]1CN(C)Cc1ccc(F)cc1 3.33%, Cc1[nH]c2ccccc2c1CC(=O)Nc1ccc(Nc2cccnc2)c(-c2cccc(Cl)c2)c1 -5.11%, Cc1nc(NC(=O)C(C)(C)C)sc1[N+](=O)[O-] 0.0535%, CO[C@@H]1CC[C@@H]2CCOc3c(C#N)cccc3C(=O)N(C)C[C@@H](OC)[C@@H](C)C(=O)N(C)C[C@H]1O2 0.649%, C[C@H](CO)N1C[C@H](C)[C@H](CN(C)C(=O)CCC(F)(F)F)OCCCC[C@H](C)Oc2ccc(NS(=O)(=O)c3ccc(F)cc3)cc2C1=O 6.41%, C[C@@H]1CCCCO[C@@H](CN(C)Cc2ccccc2)[C@H](C)CN([C@H](C)CO)C(=O)c2cc(NC(=O)Nc3cccc4ccccc34)ccc2O1 0.587%, C[C@@H]1CN([C@H](C)CO)C(=O)c2cc(NS(=O)(=O)c3ccc(F)cc3)ccc2O[C@@H]1CN(C)C(=O)Nc1cccc2ccccc12 13.7%, CCCNC(=O)N(C)C[C@H]1Oc2cc(-c3ccncc3)ccc2S(=O)(=O)N([C@H](C)CO)C[C@@H]1C 1.24%, O=C(N[C@@H]1C=C[C@@H](CC(=O)N2CCOCC2)O[C@H]1CO)c1ccccn1 2.34%, O=C(c1cccc(F)c1)N1CC[C@@H]2[C@@H](CO)Nc3ccc(C#Cc4cccc(F)c4)cc3[C@@H]21 -3.07%, C[C@@H]1CN([C@H](C)CO)C(=O)Cc2cc(NC(=O)Nc3cccc4ccccc34)ccc2O[C@H]1CN(C)C(=O)Nc1ccc2c(c1)OCO2 -12.4%, CCOC(=O)c1c(C)[nH]c(C(=O)OCC(=O)c2ccc(OC)cc2OC)c1C -4.48%, Cc1ccccc1S(=O)(=O)N[C@@H]1CC[C@H](CCn2cc(-c3ccc(F)cc3)nn2)O[C@@H]1CO 0.302%, CO[C@@H]1CN(C)C(=O)c2cc(NC(=O)c3ccccc3F)ccc2OC[C@H](C)N(C(C)=O)C[C@@H]1C 3.35%, C[C@@H]1CN([C@@H](C)CO)C(=O)c2cccc(NS(=O)(=O)c3ccc(F)cc3)c2O[C@@H]1CN(C)Cc1ccc(C(=O)O)cc1 0.602%, CCCN1C[C@H](C)[C@@H](OC)CN(C)C(=O)c2ccc(NC(=O)C3CCOCC3)cc2OC[C@@H]1C 0.943%, C[C@@H]1CN([C@@H](C)CO)C(=O)Cc2cc(NC(=O)Nc3cccc4ccccc34)ccc2O[C@@H]1CN(C)CC1CCCCC1 3.82%, O=C(N[C@@H]1CC[C@@H](CC(=O)N2CCc3ccccc3C2)O[C@H]1CO)C1CCC1 -0.402%, CO[C@@H]1CN(C)C(=O)c2cc(NS(=O)(=O)c3cccc(F)c3)ccc2OC[C@@H](C)NC[C@@H]1C 3.66%, C[C@@H]1CN([C@H](C)CO)C(=O)c2cc(NC(=O)CCCN(C)C)ccc2O[C@@H](C)CCCCO[C@@H]1CN(C)Cc1ccncc1 -3.78%, CO[C@@H](CN(C)C(=O)c1cnccn1)[C@@H](C)CN([C@@H](C)CO)S(=O)(=O)c1ccc(Cl)cc1 0.364%, C[C@H]1CN([C@@H](C)CO)C(=O)c2cccc(NC(=O)c3cnccn3)c2O[C@H]1CN(C)C(=O)Nc1ccccc1 2.81%, CC(C)NC(=O)N1CC2(C1)[C@H](c1ccccc1)[C@H](CO)N2C(=O)C1CCOCC1 0.292%, O=C1[C@@H](c2ccccc2)[C@@H](c2ccccc2)N1c1ccccc1 3.47%, Cc1ccc(S(=O)(=O)N(C)C[C@@H]2OCc3ccccc3-c3c(n(C)c4ccccc34)C(=O)N([C@@H](C)CO)C[C@@H]2C)cc1 3.4%
